An excerpt weighted towards active compounds, which were near 21% of everything screened.
HCV inh: HCV inhibition; Huh7.5.1 HCVcc-Cre infection, luciferase reporter, 44 h; Potency, µM (doses to about 41.8 µM), without a hit: at the top dose activity change, negative = inhibition, most hits filed as inhibitors; 340,000 compounds, 3.4% hits; AID 651820; also: potency is read from the fitted curve at half-maximal effect; % is scaled to controls: 0 for no effect and ±100 for the full control effect
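Compounds are dispensed onto cells plated 4 h earlier at 1,000 per well, with HCVcc-Cre virus (about 0.5 moi) added next. Following 44 h of culture, luminescent signal is measured for 15 sec after 15 min with substrate at room temperature.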
CHX counter-1: counter-screen for Shiga toxin inhibitors: cycloheximide protein synthesis inhibition. cell reporter, cycloheximide protein synthesis inhibition counterscreen. max response, %. 300,000 compounds, 12% hits. AID 2314; in the data active = max response mostly above about 13%, no sharp cut-off; inactive = mostly below about 14%; also: read at 38.3 µM for the half of the compounds with a filed dose; 0% is about no effect
HCMV inh: human cytomegalovirus inhibition; 410,000 compounds, 4.5% hits; HFF cells, HCMV-luciferase reporter, 72 h; active compounds read low; activity change, negative = inhibition, % at 57.5 µM; in the data active = activity change below about -60%; inconclusive = no clear call, values can overlap the other calls; inactive = above about -39%; also: % is scaled to controls: 0 for no effect and ±100 for the full control effect
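Luciferase read-out from HCMV-luciferase-infected HFFs (MOI 1 PFU/cell) 72 h post infection at 37C; compounds added after 16 h cell attachment; activity normalized between buffer-only basal and Salinomycin (10uM) inhibitor controls.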
Pf growth 96h: P. falciparum growth inhibition at 96 hours | P. falciparum luciferase reporter growth, 96 h | Potency, µM (highest dose often 28.7 µM), without a hit: at the top dose activity change, negative = inhibition, usual class: inhibitors | 320,000 compounds, 6.9% hits; also: potency is read from the fitted curve at half-maximal effect; % is scaled to controls: 0 for no effect and ±100 for the full control effect
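Two-generation exposure (96 h) targets delayed-death phenotype. Reporter parasites carrying integrated firefly luciferase, in red cells at 2% hematocrit and 0.05% parasitemia final, kept at 37 C, 5% CO2; luminescence loss indicates inhibition.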
Shiga inhibitor: Shiga toxin inhibition; Vero cells, Shiga toxin protein synthesis inhibition reporter; inhibition, % at 38.7 µM; 290,000 compounds, 9.2% hits; AID 2315; in the data active = inhibition mostly above about 28%, no sharp cut-off; inactive = mostly below about 43%; also: 0% is about no effect
Pf growth 48h: P. falciparum growth inhibition at 48 hours (one generation); AID 504832; Potency, µM (series often up to 28.7 µM), for the others: top-dose activity change, negative = inhibition, most hits filed as inhibitors; P. falciparum luciferase growth in erythrocytes, 48 h; 310,000 compounds, 5.9% hits; also: potency is read from the fitted curve at half-maximal effect; % is scaled to controls: 0 for no effect and ±100 for the full control effect
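Erythrocytes infected with P. falciparum carrying an integrated firefly luciferase reporter (2% hematocrit, 0.1% parasitemia final) were exposed to compounds in RPMI 1640 with 0.5% Albumax at 37 C, 5% CO2. Growth inhibition was scored as reduced luminescence.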
CHX counter-2: counter-screen for Shiga toxin inhibitors: cycloheximide protein synthesis block; shares compounds with Shiga inhibitor; Cycloheximide counterscreen, protein synthesis reporter, Shiga toxin assay; Potency, µM (series often up to 38.3 µM), for inactives: at the highest dose activity (activation), most hits filed as activators; 510 compounds, 3% hits; AID 2318; calls by dose curve; also: potency is read from the fitted curve at half-maximal effect; 0% is about no effect
Active calls of the source: *; i = inactive; ? = inconclusive; · = not tested or not shown; + = active, no number. Unless noted, calls follow the shape of the dose curve; as a rule, active = well fitted inhibition curve with a large enough effect; inconclusive = small, poorly fitted or top-dose-only effect, or another doubt; inactive = no such curve, though single readings can be large or run the other way.

SMILES	HCV inh	CHX counter-1	HCMV inh	Pf growth 96h	Shiga inhibitor	Pf growth 48h	CHX counter-2
C=C1CCC(O)C/C1=C/C=C1\CCC[C@]2(C)[C@@H]([C@H](C)CCCC(C)C)CC[C@@H]12 (stereo not given in full)	·	8.8	·	·	64.7*	·	0.1%
Cn1cc([N+](=O)[O-])c(C(=O)N/N=C/c2ccncc2)n1	-6.2%	1.4	?	31.3%	-3.8	?	·
O=C(/C=C\c1ccco1)Nc1nc(-c2ccc3ccccc3c2)cs1	?	20.8	-75.8*	-2.2%	58.1*	-17.6%	2.7%
COc1ccc(-c2cnc[nH]2)cc1	19.4%	12.9	0.0	69.2%	77.9*	i	1.5%
O=C(Nc1cccc(Br)c1)Oc1cccc2cccnc12	·	·	-35.0	·	·	·	·
CC(C)(C)N(Cc1ccccc1)C(=O)c1cc2ccccc2o1	-15.8%	0.6	-18.4	16.2%	-9.8	?	·
Cc1ccc(NC(=O)c2c(C(F)(F)F)nn(C)c2Cl)cc1C	0.3%	-1.6	-2.4	72.3%	29.1*	42.0%	-1.6%
Cc1cccc(NC(=O)CSc2nc(-c3cccs3)cc(C(F)(F)F)c2C#N)c1C	·	·	6.3	·	·	·	·
COc1ccc(N2CCN(Cc3csc(C)c3-c3ccc(C)cc3)CC2)cc1	?	-3.1	-68.1*	0.0%	39.8*	10.4µM*	-2.5%
c1ccc(C[C@H]2CN=C(Nc3ccccc3)N2CC2CCCCCC2)cc1	?	·	0.6	·	·	·	·
O=C(Nc1cccc(C(=O)Nc2ccccc2F)c1)c1ccccc1	-27.9%	-3.6	-21.6	8.1%	2.5	18.1%	·
CSc1cccc(NC(=O)c2c(Cl)cnn2C)c1	9.0%	13.8	-20.5	18.6%	33.0*	53.2%	?
CC(C)C[C@@H]1COc2cc(NCCCN3CCOCC3)ccc2S(=O)(=O)N1	·	·	3.4	·	·	·	·
O=C(NCc1ccc(F)cc1)C1CCN(C(=O)c2ccc(-n3ccc4ccccc43)s2)CC1	·	·	-9.9	·	·	·	·
O=C(CCn1cnnn1)Nc1ccccc1	-2.7%	8.8	26.3	43.4%	21.9*	13.6%	-3.3%
Cc1sc(NC(=O)COc2cccc(-n3cnnn3)c2)c(C#N)c1C	-23.1%	1.6	-61.9*	7.4%	75.2*	5.1%	-0.1%
Cc1ccccc1S(=O)(=O)Nc1ncnc2ccccc12	-11.6%	-1.4	-19.1	-6.1%	32.9*	6.0%	-1.7%
CCNc1c(NC(=O)c2cccs2)c(=O)oc2ccccc12	3.0%	2.2	19.3	-2.8%	30.3*	8.9%	1.3%
Cc1ccc(C2(O)CN(c3ccccc3C)C3=[N+]2CCS3)cc1 (stereo not given)	-24.7%	-2.7	?	-0.9%	48.2*	?	-1.3%
CCn1c(P(C)(=O)O)nc2cc(NC(=O)c3ccccc3F)ccc21	20.6%	6.8	67.2	10.4%	32.2*	33.6%	-0.7%
Cc1cc(N2CCCN(C)CC2)nc2cc(Cl)ccc12	?	-2.6	-3.4	?	-3.9	·	·
CC(=O)Nc1cccc(NC(=O)CSc2nc3ccccc3o2)c1	0.5%	6.9	-9.8	?	25.1*	19.0%	-1.5%
Nc1ccc2nn(-c3cccc4ccccc34)nc2c1	9.5%	2.2	-10.8	·	49.0*	?	3.1%
COc1ccccc1C(=O)Nc1ccc(-c2nc3cc(C)cc(C)c3o2)cc1	·	·	0.0	·	·	·	·
COc1ccc(NC(=O)CSc2nccn2-c2cccc(OC)c2)cc1	4.5%	0.5	-12.4	?	39.8*	6.0%	1.9%
SMILES	HCV inh	CHX counter-1	HCMV inh	Pf growth 96h	Shiga inhibitor	Pf growth 48h	CHX counter-2
Cn1c(SCC(=O)Nc2nccs2)nnc1-c1ccccn1	4.1%	6.6	-26.2	-17.0%	-10.5	?	·
CS(=O)(=O)N(CC(=O)Nc1ccccc1Sc1ccccc1)C1CCCCC1	6.2%	5.1	-16.4	-7.3%	44.3*	·	-0.7%
Cc1cccc(NC(=O)CCN2C(=O)c3ccccc3S2(=O)=O)c1C	1.3%	-1.4	·	-0.2%	16.9*	50.2%	3.5%
Cc1ccc(O)c(NC(=O)C2CCCCC2)c1	-7.2%	8.0	-30.6	?	34.3*	-0.1%	1.3%
CC[C@H](C)[C@H](NC(=O)[C@H](CC(=O)O)NC(=O)[C@H](CC(C)C)NC(=O)[C@H](NC(C)=O)C(c1ccccc1)c1ccccc1)C(=O)N[C@H](C(=O)N[C@@H](Cc1c[nH]c2ccccc12)C(=O)O)[C@@H](C)CC	·	-0.7	·	·	-17.8	·	·
CC(=O)c1cccc(N2C(=O)C3C4CCC(C4=C(C)C)C3C2=O)c1 (stereo not given)	1.8%	1.0	13.9	-17.3%	24.9*	-16.5%	-2.9%
COc1ccccc1C(=O)NNC(=O)c1ccc2ccccc2c1	5.2%	1.2	102.1	51.6%	·	46.7%	-0.7%
Cn1ncc(Cl)c1C(=O)Nc1ccc(Cl)cn1	10.8%	14.9	-15.0	27.2%	45.0*	32.1%	?
CCN(CC)c1ccc(NC(=O)c2cccc(F)c2)c(C)c1	?	13.6	-26.1	51.6%	5.7	7.4%	·
O=C(Nc1nnc(Cc2ccccc2)s1)c1cccnc1	14.5%	-2.2	21.0	160.5%	58.9*	40.4%	-1.0%
CC(C)(CO)C(O)C(=O)NCCC#N (stereo not given)	18.2%	-1.6	14.9	?	29.1	6.0%	·
O=C(CC1CC2CCC1C2)NCCc1ccc(Cl)cc1 (stereo not given)	-6.4%	16.1	-12.6	44.9%	49.4*	25.7%	2.2%
CC(=O)c1sc(-c2ccccn2)nc1C	·	14.4	·	?	32.2*	4.6%	2.8%
Cc1ccc(C)c(N2CCN(C(=O)C3CCCN(S(=O)(=O)c4ccc5c(c4)oc(=O)n5C)C3)CC2)c1 (stereo not given)	·	·	-27.1	·	·	·	·
COc1ccc(-n2nc(C(=O)NCC(=O)N3CCOCC3)c3ccccc3c2=O)cc1Cl	?	-2.3	13.8	?	-10.1	12.4%	·
CCOC(=O)CC(=O)Nc1ccccc1C(=O)O	-4.0%	-1.9	30.8	82.7%	-20.4	24.5%	·
CN(C(=O)c1ccc2c(=O)n3c(nc2c1)CCCCC3)c1ccccc1	13.4%	13.4	?	-15.6%	+	-29.8%	4.0%
COC(C[C@@H]1O[C@H]1[C@H](O)COCc1ccccc1)OC	11.4%	-3.4	14.0	0.0%	1.9	45.2%	·
O=C(Cc1ccc(Cl)cc1)Nc1ccccc1N1CCN(C(=O)c2ccccc2)CC1	?	0.9	?	?	-1.3	?	·
Cc1cc(C)n(-c2ccc(C(=O)Nc3cccnc3)cc2)n1	-8.0%	8.2	7.0	0.0%	4.6	-4.7%	·
COc1ccc(CC(=O)Oc2ccc(C(C)(C)C)cc2)cc1S(=O)(=O)N1CCOCC1	?	·	-10.1	14.9%	·	-1.0%	·
